The panel holds about 79,000 compounds, 15% with a hit somewhere; the sample as a whole holds those more often. Values without a mark were called inactive. Calls of active or inactive are those of the source. No stated cut-off is given here; in the data, active means growth inhibition above about 70%; inactive means the rest.

Test [1] is described as follows: NCI Yeast Anticancer Drug Screen. Data for the rad50 strain (AID 155).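 Further: 0% = growth of vehicle-only cultures of the same strain.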 To be noted: S. cerevisiae rad50 strain growth inhibition, hits give high values. An outline of the steps:
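Readout: growth inhibition relative to vehicle-treated cultures. Compound exposure was carried out in a genetically defined yeast strain deficient in DNA damage repair.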

A short description of test [2]: NCI Yeast Anticancer Drug Screen. Data for the mec2-1 strain (AID 157). To be noted: S. cerevisiae mec2-1 strain, hits give high values. An outline of the steps:
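Using mec2-1 yeast: add compound, measure growth, express inhibition versus vehicle-treated cultures.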

A short description of test [3]: NCI Yeast Anticancer Drug Screen. Data for the sgs1 mgt1 strain (AID 161).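 Further: 0% = growth of cultures given vehicle only.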 To be noted: S. cerevisiae sgs1 mgt1 strain, hits give high values. Put shortly:
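Growth of a repair-deficient yeast mutant was monitored after compound treatment and expressed as inhibition relative to vehicle-treated cultures.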

Test [4] can be described thus: NCI Yeast Anticancer Drug Screen. Data for the cln2 rad14 strain (AID 165).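 Further: 0% = growth equal to vehicle treated cultures.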 To be noted: S. cerevisiae cln2 rad14 strain, hits give high values. Put shortly:
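Yeast strain cln2 rad14, bearing defects in cell cycle control and DNA repair, serves as the test system; values reflect growth inhibition compared with vehicle.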

Test [5] can be described thus: NCI Yeast Anticancer Drug Screen. Data for the bub3 strain (AID 167). As to conditions: S. cerevisiae bub3 mutant strain, hits give high values. An outline of the steps: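 Readout: yeast growth inhibition, expressed relative to vehicle-only wells. The test organism is a mutant strain from a panel with lesions in DNA repair or checkpoint genes.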
Test [6] is described as follows: NCI Yeast Anticancer Drug Screen. Data for the mlh1 rad18 strain (AID 175). To be noted: S. cerevisiae mlh1 rad18 strain growth inhibition, hits give high values. Put shortly: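 Steps: expose repair-defective yeast to compound; measure growth; express inhibition against vehicle-treated controls.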
[7] abbreviates: at 5.0 µM (retest, dose inferred, filed as 0.5).
[8] abbreviates: at 50.0 µM (retest, dose inferred, filed as 5.0).

For the molecule `CCC1(O)c2ccccc2C(O)(CC)c2ccccc21` (configuration not stated), the growth inhibition was 11% in test [1] (setting [7]); 28% in test [1] (setting [8]); 74% (active) in test [1] (at 50.0 µM); 3% in test [2] (setting [7]); 40% in test [2] (setting [8]); 89.6% (active) in test [2] (at 50.0 µM). The growth inhibition in test [3] (setting [7]) was 5%; in test [3] (setting [8]) it was 53%; in test [3] (at 50.0 µM), 23.4%; in test [4] (setting [7]) it was 3%; in test [4] (setting [8]), 21%; in test [4] (at 50.0 µM), 96.5% (active). Moreover, the growth inhibition is 7% in test [5] (setting [7]); 54% in test [5] (setting [8]); 97% (active) in test [5] (at 50.0 µM); 14% in test [6] (setting [7]); 68% in test [6] (setting [8]); 97.7% (active) in test [6] (at 50.0 µM).

For the molecule `O=C(OCCCN1CCCC1)C(c1ccccc1)C1CCCCC1` (configuration not stated), the growth inhibition is 20% in test [1] (setting [7]); 67% in test [1] (setting [8]); 63.8% in test [1] (at 50.0 µM); 9% in test [2] (setting [7]); 87% (active) in test [2] (setting [8]); 52.4% in test [2] (at 50.0 µM). The growth inhibition in test [3] (setting [7]) is 23%; in test [3] (setting [8]), 91% (active); in test [3] (at 50.0 µM), 85.9% (active); in test [4] (setting [7]), 13%; in test [4] (setting [8]) it was 81% (active); in test [4] (at 50.0 µM), 79.8% (active). Also, the growth inhibition is 33% in test [5] (setting [7]); 91% (active) in test [5] (setting [8]); 54.4% in test [5] (at 50.0 µM); 42% in test [6] (setting [7]); 95% (active) in test [6] (setting [8]); 80.2% (active) in test [6] (at 50.0 µM).

On to `COc1cccc(C2c3cc4c(cc3OC(N3CCOCC3)C2C)OCO4)c1` (configuration not stated), for which the growth inhibition in test [1] (setting [7]) is 25%; in test [1] (setting [8]), 16%; in test [1] (at 50.0 µM), -11.8%; in test [2] (setting [7]), 14%; in test [2] (setting [8]), 6%; in test [2] (at 50.0 µM) it was -9.25%. In addition, the growth inhibition in test [3] (setting [7]) was 9%; in test [3] (setting [8]) it was 7%; in test [3] (at 50.0 µM) it was 3.2%; in test [4] (setting [7]), 11%; in test [4] (setting [8]) it was 6%; in test [4] (at 50.0 µM), 8.45%. Further, the growth inhibition is 26% in test [5] (setting [7]); 13% in test [5] (setting [8]); 0.2% in test [5] (at 50.0 µM); 20% in test [6] (setting [7]); 13% in test [6] (setting [8]); -3.05% in test [6] (at 50.0 µM).

On to `c1ccc(-c2nc3nc4ccccc4nc3nc2-c2ccccn2)nc1`, for which the growth inhibition is -8% in test [1] (setting [7]); 84% (active) in test [1] (setting [8]); 24.9% in test [1] (at 50.0 µM); 4% in test [2] (setting [7]); 92% (active) in test [2] (setting [8]); 0.9% in test [2] (at 50.0 µM). Moreover, the growth inhibition in test [3] (setting [7]) was 8%; in test [3] (setting [8]), 87% (active); in test [3] (at 50.0 µM), 20.6%; in test [4] (setting [7]), -5%; in test [4] (setting [8]), 85% (active); in test [4] (at 50.0 µM) it was -19.1%. Besides, the growth inhibition in test [5] (setting [7]) was -4%; in test [5] (setting [8]), 98% (active); in test [5] (at 50.0 µM), 50.6%; in test [6] (setting [7]), 14%; in test [6] (setting [8]), 98% (active); in test [6] (at 50.0 µM), 22.8%.

Consider `COC1=Nc2ccccc2S(=O)(=O)C=C1`, for which the growth inhibition in test [1] (setting [7]) is 4%; in test [1] (setting [8]), 87% (active); in test [1] (at 50.0 µM) it was 98.2% (active); in test [2] (setting [7]), 3%; in test [2] (setting [8]), 79% (active); in test [2] (at 50.0 µM), 98.5% (active). Moreover, the growth inhibition is 2% in test [3] (setting [7]); 89% (active) in test [3] (setting [8]); 99.2% (active) in test [3] (at 50.0 µM); 6% in test [4] (setting [7]); 79% (active) in test [4] (setting [8]); 95.8% (active) in test [4] (at 50.0 µM). Besides, the growth inhibition was 11% in test [5] (setting [7]); 98% (active) in test [5] (setting [8]); 98.7% (active) in test [5] (at 50.0 µM); 12% in test [6] (setting [7]); 94% (active) in test [6] (setting [8]); 98.3% (active) in test [6] (at 50.0 µM).

Turning to `O=C(NO)C(=O)Nc1cc(Cl)ccc1Cl`, the growth inhibition in test [1] (setting [7]) was 7%; in test [1] (setting [8]), 57%; in test [1] (at 50.0 µM), 86.8% (active); in test [2] (setting [7]), -8%; in test [2] (setting [8]), 90% (active); in test [2] (at 50.0 µM), 73% (active). The growth inhibition was -3% in test [3] (setting [7]); 89% (active) in test [3] (setting [8]); 79.8% (active) in test [3] (at 50.0 µM); 2% in test [4] (setting [7]); 94% (active) in test [4] (setting [8]); 74.5% (active) in test [4] (at 50.0 µM). Besides, the growth inhibition in test [5] (setting [7]) is -28%; in test [5] (setting [8]), 94% (active); in test [5] (at 50.0 µM), 85.9% (active); in test [6] (setting [7]), -2%; in test [6] (setting [8]), 94% (active); in test [6] (at 50.0 µM) it was 77.7% (active).

Take `COC(=O)CCC(C)C1CCC2C3CCC4CC(SC(=N)N)CCC4(C)C3CC(O)C12C` (configuration not stated): the growth inhibition in test [1] (setting [7]) was 95% (active); in test [1] (setting [8]), 99% (active); in test [1] (at 50.0 µM) it was 99.1% (active); in test [2] (setting [7]) it was 23%; in test [2] (setting [8]), 99% (active); in test [2] (at 50.0 µM), 99.7% (active). In addition, the growth inhibition in test [3] (setting [7]) was 98% (active); in test [3] (setting [8]), 99% (active); in test [3] (at 50.0 µM), 99.7% (active); in test [4] (setting [7]) it was 63%; in test [4] (setting [8]) it was 99% (active); in test [4] (at 50.0 µM), 99.2% (active). The growth inhibition in test [5] (setting [7]) was 99% (active); in test [5] (setting [8]) it was 99% (active); in test [5] (at 50.0 µM), 99.3% (active); in test [6] (setting [7]), 84% (active); in test [6] (setting [8]), 99% (active); in test [6] (at 50.0 µM) it was 99.4% (active).

In the case of `O=NNc1ncc(Sc2ccccc2)nc1Sc1ccccc1`, the growth inhibition in test [1] (setting [7]) is -14%; in test [1] (setting [8]), -8%; in test [1] (at 50.0 µM) it was -0.45%; in test [2] (setting [7]) it was -11%; in test [2] (setting [8]), 13%; in test [2] (at 50.0 µM), -24.9%. Besides, the growth inhibition in test [3] (setting [7]) is -3%; in test [3] (setting [8]), 20%; in test [3] (at 50.0 µM), 45.5%; in test [4] (setting [7]) it was 3%; in test [4] (setting [8]), 11%; in test [4] (at 50.0 µM) it was 15.5%. Further, the growth inhibition in test [5] (setting [7]) is -13%; in test [5] (setting [8]), -11%; in test [5] (at 50.0 µM), -9.1%; in test [6] (setting [7]), 4%; in test [6] (setting [8]) it was 12%; in test [6] (at 50.0 µM), 71.8% (active).

Consider `CCN(CC)c1c(C(=O)/C=C/c2ccc(OC)cc2)c(-c2ccccc2)nn(C)c1=O`, for which the growth inhibition in test [1] (setting [7]) is 17%; in test [1] (setting [8]) it was 17%; in test [1] (at 50.0 µM) it was 78.1% (active); in test [2] (setting [7]), 8%; in test [2] (setting [8]) it was 8%; in test [2] (at 50.0 µM), 72.5% (active). In addition, the growth inhibition in test [3] (setting [7]) was 5%; in test [3] (setting [8]), 5%; in test [3] (at 50.0 µM) it was 69%; in test [4] (setting [7]) it was 9%; in test [4] (setting [8]) it was 9%; in test [4] (at 50.0 µM) it was 77% (active). For the same molecule, the growth inhibition in test [5] (setting [7]) was -4%; in test [5] (setting [8]), -4%; in test [5] (at 50.0 µM) it was 71.3% (active); in test [6] (setting [7]), 8%; in test [6] (setting [8]) it was 8%; in test [6] (at 50.0 µM), 70.2% (active).

Source of the values: PubChem BioAssay (NCI).
